For 66 sequences, seed-corrected z-score results are on record in PubChem BioAssay AID1159506 (National Center for Advancing Translational Sciences (NCATS), 2015).

Whole data set: some 59,000 sequences, median the read-out near -0.00055, cut for the lowest 2% near -2. This excerpt belongs to a sample that is enriched for the lowest values.

The test can be described thus: Identification of proteins required for the processing of the EWS-FLI1 nascent transcript.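 Further: robust z of luciferase light less the median z of siRNAs with the same seed.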 Conditions: TC32 Ewing sarcoma NR0B1-luc vs CMV-luc (EWS-FLI1 target promoter against control promoter), 48 h; screened at 20 nM (by protocol). A digest of the protocol:
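Readout: OneGlo luminescence, 48 h post-transfection, TC32-NR0B1-luc vs TC32-CMV-luc in parallel. siRNA 20 nM final, RNAiMax lipid, 600 cells/well; z-score-MAD transformed, then seed-adjusted.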
For the sequence UACGUAAGAAAUAGGAACG against OR6C76, the seed-corrected z-score is -2.11. With AUUGUGACUAUUAUGAGUC against MTND5P10 the figure was -0.792. In the case of UUAUCUCCAGCUAUGCUGU against LOC440292 it was 1.49; in that of UGAGAGUUGAGCCUUAUCA against OR8B8, -2.36. With UUUCUGACCACGUCUAGCA against PEX11B the figure was 0.368; with UACCACAUUACACUCGUCU against NPM3, 0.156. With UGAGUUUCCAUGCAUAGGA against GOLGA7, the seed-corrected z-score was -3.67. In the case of UAUGUGCUGGUGAUCCUUC against DEAF1 it was 0.839; in that of UUUUGUGCCUUCGUUAACC against ADAM9, -0.742; in that of UAAUCGUUGGGAUCCAGUC against PCDHA13, 0.188. On to UUUGAUAUUCAUAACGAUC against N4BP2L2, for which the seed-corrected z-score came to 0.28.

Sequence UUCGAUGAAAUGAUUUUCC against ZNF418 yielded a seed-corrected z-score of 0.719. With ACUCUUUUUAAGGUGCUUC against DTX1 the figure was -3.91; with UUCAAAGUAUCGUUCUUUC against PANX3, 1.35; with UGCAGUAAACAUUUCGUUG against ADAMTS9, -0.75. For the sequence ACUGUAUAGAUUGUGAACC against KDM3B, the seed-corrected z-score is 1.03. UUCUCAAACACCUUCUUCC against QTRT1 displayed a seed-corrected z-score of -0.0367.

As to UGGUGUAACUUCAACAUCG against ATP13A4, the seed-corrected z-score was -2.09. In the case of UGUCAAGUCGGGUUCACCC against CCDC97 it was -0.229.

In the case of UUGAGUUUGAUGCCGCUGC against MKNK2, the seed-corrected z-score was -0.331. Take AAGGCUCUGACAACGAUUC against LMNB1: the seed-corrected z-score is -1.07. In the case of UUUACUGGGAUAGUUAAUC against C2CD4A it was 1.08. With UUAGGGCUUGGUAUAGAGG against ST18 the figure was 0.568. In the case of UAACAGCGAAUUCCAAGGC against ZBTB12 it was -2.07. In the case of UUGUGAACAGUUGAGGUGC against OSBP2, the seed-corrected z-score is -0.0205.

The sequence ACUGGAACAAGAACCGUCC against PDIA5 gave a seed-corrected z-score of 0.508. With UGAAGUCGUAGAUCUCACG against PTDSS2 the figure was -2.62; with AGACGUUCCAUUCAUAUCU against RBMY1F, 0.399. With UCAGUUCUUGCAGUGCACC against FAM212B the figure was -0.229; with AUAGUUGCAAUCAAACGAG against SFT2D2, -3.87. With UUCGGUAAGACAUCAGUGG against STAG2 the figure was 0.75. Consider UUUGCUCCCACCAAAUACC against KLHDC1, for which the seed-corrected z-score is 1.18. The sequence AUUGUUCCCAUAGAGUUCC against BCL2L1 showed a seed-corrected z-score of 3.29. In the case of UCCAGUAACAAUUAAUGCC against LRRC37A it was 0.451; in that of UAGUGUAAACAAGAAGUUG against ABHD10, 0.996; in that of UACUCUGUUAGGAAGACCG against TECR, 0.271. With CUUUCAGCGUGGCUGUUCC against C6orf132 the figure was -4.94; with UAGAGUGCUAAGGACAGGG against GFI1B, 0.226. With AAAACUUCAAAUACCAUGC against SRPK1 the figure was -1.05; with AUCUGCAUAAACUCCACGC against SCGN, -2.24; with UCAUUCACUAUCACUUGUC against ZNF35, -1.13. AAAGAUACAGGUUAAAGGC against HIST2H2BF: the seed-corrected z-score came to -0.321.

The sequence UUACGUAUGCACCAUUUGC against SLC35D1 registered a seed-corrected z-score of 0.196. With UAUAGAUCAACAAAAAUAC against TRMT112 the figure was 0.21. For the sequence UUUCGAAGUUGCAUGGUUG against KDM5D, the seed-corrected z-score was -0.291. With UUUCUUCCAACGCAGUCUG against MRPS23 the figure was -2.67; with UACUUCUAUGUAGAGGUCC against AKIP1, -0.138. For the sequence AGUUCACUAAGUCAAUAGC against TMEM44, the seed-corrected z-score was -1.14. In the case of UCGAAGUUUACUGCGGUCC against HINFP it was -2.19. AAGCGGUUAACGAAAAGGC against SLC2A1: the seed-corrected z-score is 1.37. Consider AAGGGAUAAGGGAUCAUCC against ST7, for which the seed-corrected z-score was -0.0379. With UAUUAGUCCCGGACGAAUG against SCAF8 the figure was -0.115. With UGGGUAUGUAGUAAUCUCG against ADGB the figure was -3.05; with UCUCGUUCAGUUAUCUGCC against HECW2, 0.826.

Consider ACCUCCAAAAUUUCACUGC against ZSCAN10, for which the seed-corrected z-score is 0.616. In the case of AAUGGAAAUAUUCUCGACC against CNRIP1 it was -0.303; in that of UAUACUUCCCAAGAAGUCC against FAM217B, 0.596; in that of UUCAAUGCAAGCAAGCUUG against OR4L1, 0.45. With UUCUACUCUAGCAAUUUCC against NDC80 the figure was -2.12; with UUCCUUUCCACUGCCGUGU against CHRAC1, 0.0577.

Sequence AAUUCUUCAAAACUAACUU against S100G gave a seed-corrected z-score of 0.467.

UAGAGGCUCAUCAUAGAUG against GPATCH3 came in with a seed-corrected z-score of -0.0793. In the case of UCUGGAUUAACGGUGGUCU against NOVA1 it was -3.04. In the case of UCCAGGUCUAGAACUUGCG against DACH1 it was -0.158. With AAAUAUAUAGGGCAUCCAG against PLEKHM1P1 the figure was 0.174; with UACAGUUCCUCAAUGUUCA against IL1F10, 1.27.
